The entries come from a sample that favours hits as a whole.
Pf Dd2 growth = qHTS Primary assay for Inhibitors of Plasmodium falciparum Dd2 growth in vitro | AID 1347417, 2020 | P. falciparum Dd2 growth, SYBR Green, 72 h | 4.3% of 120,000 active | Potency, µM (top dose mostly 28.9 µM), most hits filed as inhibitors; active = well fitted inhibition curve with a large enough effect; also: nearly all actives have a fitted effect of over 65% in size
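Infected erythrocytes (Dd2, 0.3% parasitemia, 2.5% hematocrit final) are added to compound in RPMI-1640/Albumax II medium, grown 72 h at 37C in low oxygen, then lysed with saponin/Triton-X containing SYBR Green and read by fluorescence.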
Numbers stand for hits; [ ] = dose if it differs, or a comment.

Results for COc1ccccc1N1CCN(CC(O)COc2ccc(C)cc2C(C)(C)C)CC1 (stereo not given) ?
Pf Dd2 growth: 8.9µM

How did Cn1c(=O)c2c(-c3ccccc3Br)n(CCc3ccccc3)cc2n(C)c1=O do in these assays?
Pf Dd2 growth: inactive

How did COc1ccccc1NC(=O)N1CCc2cc(OC)c(OC)cc2C1CNC(C)=O (stereo not given) do in these assays?
Pf Dd2 growth: inactive

Results for Cc1ccc(-c2cc3c(n2-c2ccccc2F)CC(C)(C)CC3=O)cc1 ?
Pf Dd2 growth: inactive

How did COC(=O)c1cn([C@H]2CO[C@H]3[C@@H]2OC[C@@H]3NC(=O)NCc2ccccc2)nn1 do in these assays?
Pf Dd2 growth: inactive

What do the screens show for `COCCN1C(=O)c2[nH]nc(-c3cc(C)ccc3O)c2C1c1ccc(C(C)C)cc1` (stereo not given)?
Pf Dd2 growth: 8.9µM

What do the screens show for `Cc1cnc(CC2CCN(C(=O)C3CCOC3)CC2)n1Cc1ccc(F)cc1` (stereo not given)?
Pf Dd2 growth: inactive

Results for COc1ccccc1Cn1cc(C(=O)c2ccc(Cl)cc2)c(=O)c2ccccc21 ?
Pf Dd2 growth: inactive

How did COc1ccc(OC)c(S(=O)(=O)N[C@H]2CO[C@H]3[C@@H]2OC[C@H]3OC(=O)Nc2ccc(Oc3ccccc3)cc2)c1 do in these assays?
Pf Dd2 growth: inactive

What do the screens show for `COc1cc(C2Nc3ccccc3-c3cc(C)nn32)ccc1O` (stereo not given)?
Pf Dd2 growth: inactive

Results for COc1ccc(-c2nc3cc(C)ccc3cc2CN2CCCC(O)C2)cc1OC (stereo not given) ?
Pf Dd2 growth: inactive

Results for CN(C)c1ccc(CN2CCc3nc(C4CC4)nc(-c4ccc(O)cc4)c3CC2)cc1 ?
Pf Dd2 growth: inactive

Results for CCO[C@H]1CN(C(=O)CCc2ccc(-c3ccc(Cl)cc3)[nH]2)C[C@@H]1O ?
Pf Dd2 growth: inactive

How did CCC1CN(Cc2cn(Cc3ccccc3)nc2-c2cc3ccccc3o2)CCO1 (stereo not given) do in these assays?
Pf Dd2 growth: 10µM

Results for O=C(NCc1ccc2c(c1)OCO2)c1ccc2c(c1)N(Cc1ccc(F)cc1)C(=O)c1ccccc1S2=O (stereo not given) ?
Pf Dd2 growth: inactive

What do the screens show for `O=C1CCCCC(C(=O)NCC2CCCCC2)N1` (stereo not given)?
Pf Dd2 growth: inactive

How did Cc1cccc(-c2cccc(NC(=O)C3CCCN(Cc4cnc(C)nc4)C3)c2)c1 (stereo not given) do in these assays?
Pf Dd2 growth: inactive

How did CN1CCC(N2CCN(C(=O)CCc3ccccc3)CC2)C1=O (stereo not given) do in these assays?
Pf Dd2 growth: inactive

Results for CN(C)c1ccc(-c2nc3ccccn3c2Nc2ccc3c(c2)OCCO3)cc1 ?
Pf Dd2 growth: 10µM

What do the screens show for `OC1(CN2CCN(c3ccc(F)c(Cl)c3)CC2)CCCNC1` (stereo not given)?
Pf Dd2 growth: 7.9µM

Results for Cc1ccc(Cn2ccn3nc4c(c3c2=O)CCCC4)cc1 ?
Pf Dd2 growth: inactive

How did CCOc1ccccc1NC(=O)Cn1c(N2CCCCC2)nc(C)c(C)c1=O do in these assays?
Pf Dd2 growth: inactive

What do the screens show for `Cn1cncc1-c1nnc([C@H]2CCN(Cc3cccc(C#N)c3)C2)o1`?
Pf Dd2 growth: inactive

Results for NC(=O)Cn1ccc2cc(OCC3CCN(C(=O)CCc4ccccc4)CC3)cnc21 ?
Pf Dd2 growth: inactive

How did Cc1cccc(Nc2nnc(-c3ccc(C)c(S(=O)(=O)NCC4CCCO4)c3)c3ccccc23)c1 (stereo not given) do in these assays?
Pf Dd2 growth: 4.5µM

How did CCCNC(=O)N1C[C@@H]2CCCN3CCC[C@@H]([C@H]23)[C@H]1CCCC(=O)NC do in these assays?
Pf Dd2 growth: inactive

How did O=C1CC(c2ccccc2)N(Cc2ccncc2)CCCN(C(=O)c2cc3ccccc3[nH]2)CCN1 (stereo not given) do in these assays?
Pf Dd2 growth: 3.55µM

Results for COc1ccc(S(=O)(=O)N2[C@@H]3CC[C@H]2CC(NC(=O)c2ccc(F)cc2)C3)cc1 (stereo not given in full) ?
Pf Dd2 growth: inactive

What do the screens show for `CNC(=O)C(C)(C)N1CCC[C@H]1C(=O)NC1CCCC1`?
Pf Dd2 growth: inactive

Results for Cc1ccc(CN2C(=O)[C@@H]3C[C@@H](O)CN3C3(CN(CC4CC4)C3)C2=O)o1 ?
Pf Dd2 growth: inactive

How did Cc1cc(F)ccc1C(=O)N1CCn2nc(Cc3ccccc3)cc2C1 do in these assays?
Pf Dd2 growth: inactive

Results for COc1cccc(C2NC(=O)c3n[nH]c(-c4cccs4)c32)c1 (stereo not given) ?
Pf Dd2 growth: inactive

How did COc1ccc(C(=O)N2CCC3(CC2)CC(OCC2CC2)CCO3)cn1 (stereo not given) do in these assays?
Pf Dd2 growth: inactive

How did COc1cccc(CNc2ncnc3c2CN(C2CCCNCC2)C(=O)CN3C)c1 (stereo not given) do in these assays?
Pf Dd2 growth: inactive

How did CC(C)C1=NOC2(CCN([S+](=O)([O-])c3cccc(C(F)(F)F)c3)C2)C1 (stereo not given) do in these assays?
Pf Dd2 growth: inactive

How did COc1ccc(-n2nc(C(=O)Nc3cccc(C)n3)c3c4ccccc4n(C)c3c2=O)cc1 do in these assays?
Pf Dd2 growth: inactive
